# Assay results: PubChem BioAssay (EPA / NIEHS)
# Activity calls are given as the source filed them. The calls were made as follows: active = hit-call score of the fitted dose curve at least 0.9, where 1 is the maximum; inactive = score below 0.9.
# Assay: APR_HepG2_StressKinase_72hr: Apredica 72-hour HepG2 Assay for Stress Kinase (AID 2282921)
# Conditions: HepG2 stress kinase (phospho-c-Jun) imaging, actives raise or lower the signal
# Procedure: APR_HepG2_72hr is a cell-based, multiplexed-readout assay that uses HepG2, a human liver cell line, with measurements taken at 72 hours after chemical dosing in a 384-well plate.APR_HepG2_StressKinase_72hr is one of 10 assay component(s) measured or calculated from the APR_HepG2_72hr assay. It is designed to make measurements of enzyme activity, a form of enzyme reporter, as detected with fluorescence intensity signals by HCS Fluorescent Imaging technology.Data from the assay component APR_HepG2_StressKinase_72hr was analyzed into 1 assay endpoint. This assay endpoint, APR_HepG2_StressKinase_72hr, was analyzed with bidirectional fitting relative to DMSO as the negative control and baseline of activity. Using a type of enzyme reporter, measures of protein for gain or loss-of-signal activity can be used to understand the signaling at the pathway-level as they relate to the gene . Furthermore, this assay endpoint can be referred to as a primary readout, because this assay has produced multiple assay endpoints where this one serves a signaling function. To generalize the intended target to other relatable targets, this assay endpoint is annotated to the cell cycle intended target family, where the subfamily is stress response.
# Cells were treated with dimethyl sulfoxide (DMSO) as a solvent control at a final concentration of 0.5% v/v or with compounds in DMSO with a resulting final DMSO concentration of 0.5% v/v. Compound treatment was done at concentrations of 0.39, 0.78, 1.56, 3.12, 6.24, 12.5, 25, 50, 100, and 200 uM in duplicate on each plate. Cells were treated with compounds for 1, 24, or 72 hr. Carbonyl […] m-chloro-phenylhydrazone (CCCP) and taxol were used as positive controls for mitochondrial function and cytoskeletal stability, respectively; DMSO served as the negative control for this experiment. Cells were fixed by the direct addition of 50 uL formaldehyde in Hank's Balanced Salt Solution (HBSS) to a final concentration of 3.7%. After incubation in the fixation medium for 30 min at room temperature (293-298 K), cells were rinsed twice with HBSS and treated with cell permeabilization buffer (16 uL of 0.5% Triton X-100) for 10 min at room temperature (293-298 K) before labeling. For mitochondrial membrane potential and mitochondrial measurements, pre-fixed cells were incubated with 50 uL of MitoTracker Red CMXRos (Invitrogen) at a concentration of 250 nM for 30 min before fixation. In the remaining cases, post-fixed cells were labeled by incubation with a multiplexed mixture of primary antibodies in HBSS for 60 min at room temperature (293-298 K) to detect immunoreactivity of c-Jun (1:500), phospho-histone H3 (1:100), phospho-histone H2A.x (1:200), p53 (1:400), alpha-tubulin (1:200) and Hoechst 33342 (2 ug/mL). Cells were labeled for multiplexed imaging on two separate plates: a) Hoechst 33342, MitoTracker Red, phospho-histone H3, and alpha-tubulin, and b) Hoechst 33342, phospho-histone H2A.x, and c-Jun. A final rinse with HBSS (50 uL) was performed before analysis. The primary and secondary antibodies for the proteins were phospho-histone H3 (rabbit anti-phospho-histone H3 and FITC-donkey anti-rabbit IgG), phospho-histone H2A.x (mouse anti-phospho-histone H2A.x and FITC-donkey anti-mouse IgG), c-Jun (rabbit anti-phospho-c-Jun and Cy3-donkey anti-rabbit IgG), p53 (sheep anti-p53 and Cy5-donkey anti-sheep IgG), alpha-tubulin (mouse anti-alpha-tubulin and Cy5-donkey anti-mouse IgG). These antibodies are available as the CellCiphr HepG2 assay kit (Millipore).Digital images of each well were captured using a Cellomics ArrayScan VTI (Thermo Scientific Cellomics) (0.8 NA objective, 0.63x optical coupler, and XF-93 filter set) at 20x magnification. The images were acquired using the autofocus feature of the ArrayScan instrument, which entails the following steps. First, the camera focuses on channel 1 (Hoechst 33342), where nuclei are identified. Second, a Z offset of 1 um is used for capturing mitochondria (MitoTracker Red). […]
SMILES,outcome,AC50
CCC(=O)O[C@H]1CC[C@H]2[C@@H]3CCC4=CC(=O)CC[C@]4(C)[C@H]3CC[C@]12C,inactive,–
ClC(Cl)=C(c1ccc(Cl)cc1)c1ccc(Cl)cc1,inactive,–
Cc1ccccc1CO[C@@H]1C[C@@]2(C(C)C)CC[C@]1(C)O2,inactive,–
COS(=O)(=O)OC,inactive,–
Nc1ccc(-c2ccc(N)cc2)cc1,inactive,–
Cc1cccc([N+](=O)[O-])c1,inactive,–
Clc1ccc(C(c2ccccc2Cl)C(Cl)(Cl)Cl)cc1 (stereo not given),inactive,–
Cc1ccccc1O,inactive,–
C[C@]12CCC(=O)C=C1CC[C@@H]1[C@@H]2CC[C@]2(C)C(=O)CC[C@@H]12,inactive,–
CCCCCCCCCc1ccc(O)cc1,inactive,–
CC(C)(O)C(=O)Nc1ccc([N+](=O)[O-])c(C(F)(F)F)c1,inactive,–
CCCN(CCC)N=O,inactive,–
Cc1cc(O)ccc1Cl,inactive,–
c1ccc(-c2ccccc2)cc1,inactive,–
Clc1ccc(C(Cl)(Cl)Cl)cc1,inactive,–
CC(C)(c1ccccc1)c1ccc(O)cc1,inactive,–
Clc1ccc(Cl)cc1,inactive,–
Oc1ccc(C(c2ccc(O)cc2)(C(F)(F)F)C(F)(F)F)cc1,inactive,–
CN(C)c1nc(=O)n(C2CCCCC2)c(=O)n1C,inactive,–
ClC1=C(Cl)[C@]2(Cl)[C@@H]3[C@@H]4C[C@@H]([C@H]5O[C@@H]45)[C@@H]3[C@@]1(Cl)C2(Cl)Cl,inactive,–

SMILES,outcome,AC50
CC(C)C(=O)OCC(C)(C)C(OC(=O)C(C)C)C(C)C (stereo not given),inactive,–
O=NN(c1ccccc1)c1ccccc1,inactive,–
C1CC2OC2CC1C1CO1 (stereo not given),inactive,–
CCC(C)(c1ccc(O)cc1)c1ccc(O)cc1,–,34.3 µM (active)
ClC1=C(Cl)[C@]2(Cl)[C@@H]3[C@@H](Cl)[C@H]4O[C@H]4[C@@H]3C1(Cl)C2(Cl)Cl,inactive,–
CO/C=C(/C(=O)OC)c1ccccc1COc1cccc(C(F)(F)F)n1,inactive,–
CCOP(=S)(OCC)SCSC(C)(C)C,inactive,–
CC1=C2C[C@H]3[C@@H](CC=C4C[C@@H](O)CC[C@@]43C)[C@@H]2CC[C@]12O[C@@H]1C[C@H](C)CN[C@H]1[C@H]2C,inactive,–
O=S(=O)(O)C(F)(F)C(F)(F)C(F)(F)C(F)(F)C(F)(F)C(F)(F)F,inactive,–
O=C(NC(=O)c1c(F)cccc1F)Nc1cc(Cl)c(OC(F)(F)C(F)F)c(Cl)c1,inactive,–
Cc1ccccc1[N+](=O)[O-],inactive,–
CCCCCCOC(=O)c1ccccc1C(=O)OCCCCCC,inactive,–
O=S(=O)(O)C(F)(F)C(F)(F)C(F)(F)C(F)(F)F,inactive,–
CCOCCOC(C)=O,inactive,–
CN(C)CCO,inactive,–
Cc1ccc(O)c(C)c1,inactive,–
O=C(NC(=O)c1cc(F)c(F)cc1Cl)Nc1cc(F)ccc1N1CCC(C(=O)O)CC1,inactive,–
O=C(O)C(F)(F)C(F)(F)C(F)(F)C(F)(F)C(F)(F)C(F)(F)C(F)(F)C(F)(F)C(F)(F)F,–,113 µM (active)
CCOC(=O)C(O)(c1ccc(Cl)cc1)c1ccc(Cl)cc1,inactive,–
c1cc2ccc3cccc4ccc(c1)c2c34,inactive,–
